Results filed as inconclusive are left out. Unless noted, calls come from the whole dose curve; as a rule, active = well fitted curve in either direction with a large enough effect (not every such curve was filed as active); inconclusive = small, poorly fitted or top-dose-only effect, or another doubt; inactive = flat fitted curve, though single readings scatter.
How the values were obtained:
[1] = AP1 Signaling Pathway (AID 357); conditions: ME-180 AP-1-bla reporter, EGF-induced, beta-lactamase ratio, 5 h; at 17.2 µM (top of the series) unless noted;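 note: ME-180 reporter cells stimulated with EGF at its EC50 level; % is set by controls: 0 for no effect and ±100 for the full control effect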
Procedure, shortened: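 Cells are seeded overnight, exposed to compound titrations and an EC50 level of EGF for 5 hours at 37 °C, then loaded with CCF4 dye for 2.5 hours. Beta-lactamase activity under the AP-1 element is read as a blue/green ratio.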

[2] = NFAT Signaling Pathway (AID 444); conditions: Jurkat NFAT-bla M1, carbachol, beta-lactamase ratio, 5 h; at 17.2 µM (top of the series) unless noted;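 note: carbachol stimulus at about its EC50 of 1 µM final; % is set by controls: 0 for no effect and ±100 for the full control effect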
Procedure, shortened: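 Jurkat cells carrying an NFAT-driven β-lactamase reporter and co-transfected muscarinic M1 receptor were treated with compound plus carbachol (1 uM final, an EC50 level) for 5 h at 37 °C. CCF4 loading followed for 1 h at RT; 460/530 nm ratio gave %activity.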

[3] = Stat Signaling Pathway (AID 446); conditions: ME-180 SIE beta-lactamase reporter, IL-6 stimulated, 5 h; at 17.2 µM (top of the series) unless noted;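 note: ME-180 cervical cancer cells given 40 pM IL-6 alongside compound; SIE-controlled beta-lactamase reporter measured as 460/530 nm FRET emission ratio; % is set by controls: 0 for no effect and ±100 for the full control effect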
Procedure, shortened: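 Reporter line: ME-180 cervical carcinoma, SIE-beta-lactamase. Treatment: compound with 40 pM IL-6, 5 hrs, 37 C, in low-serum OPTI-MEM with 10 mM HEPES pH 7.3. Detection: 460/530 nm fluorescence.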

[4] = target: Glucocorticoid receptor (Homo sapiens) (UniProt P04150); test: GR-GFP Redistribution (AID 450;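 active = compounds whose dose series gives a full or clear partial fitted curve of increased nuclear translocation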; note: potency is the fitted concentration of half-maximal effect)
Sequence of Glucocorticoid receptor (Homo sapiens) (P04150 whole entry, looked up): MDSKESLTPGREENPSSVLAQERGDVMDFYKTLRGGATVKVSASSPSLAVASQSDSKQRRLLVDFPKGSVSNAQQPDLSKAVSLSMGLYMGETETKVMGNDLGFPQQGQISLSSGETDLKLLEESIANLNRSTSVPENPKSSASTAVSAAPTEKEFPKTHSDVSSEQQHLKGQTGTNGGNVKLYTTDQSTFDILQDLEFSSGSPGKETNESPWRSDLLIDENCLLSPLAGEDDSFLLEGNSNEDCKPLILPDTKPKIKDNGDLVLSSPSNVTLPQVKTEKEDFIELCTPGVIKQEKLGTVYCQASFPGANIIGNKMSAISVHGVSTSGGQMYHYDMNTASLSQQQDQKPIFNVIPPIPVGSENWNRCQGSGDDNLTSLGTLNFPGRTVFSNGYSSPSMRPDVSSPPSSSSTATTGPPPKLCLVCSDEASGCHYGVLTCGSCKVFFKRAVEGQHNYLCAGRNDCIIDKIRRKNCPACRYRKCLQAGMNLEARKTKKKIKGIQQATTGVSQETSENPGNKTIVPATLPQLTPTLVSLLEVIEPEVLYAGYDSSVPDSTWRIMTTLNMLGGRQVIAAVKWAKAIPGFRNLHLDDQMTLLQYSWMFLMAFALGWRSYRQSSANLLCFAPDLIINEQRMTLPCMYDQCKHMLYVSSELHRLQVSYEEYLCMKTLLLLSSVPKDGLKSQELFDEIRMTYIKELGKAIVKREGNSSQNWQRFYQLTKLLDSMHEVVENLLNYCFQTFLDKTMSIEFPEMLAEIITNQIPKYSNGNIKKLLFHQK

O=C(Nc1ccc2c(c1)OCO2)c1cncc(Br)c1
inactive: activity change, negative = inhibition [1] -12.1% | activity change, negative = inhibition [2] -3.16% | activity, negative = inhibition [3] -14.9% | Potency [4] > 20.6 µM

Cc1ccc(C#N)c(SCc2cc3c(cc2Cl)OCO3)n1
inactive: activity change, negative = inhibition [1] 12.7% | activity change, negative = inhibition [2] -1.4% | activity, negative = inhibition [3] 4.71% | Potency [4] > 20.6 µM

C=C(C)CSC1=C(C#N)C(c2ccsc2)CC(=O)N1 (stereo not given)
inactive: activity change, negative = inhibition [1] -7.58% | activity change, negative = inhibition [2] -0.539% | activity, negative = inhibition [3] -1.45% | Potency [4] > 20.6 µM

CC1(C)CC(=O)C=C(NCc2ccncc2)C1
inactive: activity change, negative = inhibition [1] 10% | activity change, negative = inhibition [2] -8.43% | activity, negative = inhibition [3] 8.27% | Potency [4] > 20.6 µM

Cc1ccc(C(=O)C2=C(O)C(=O)N(CCN3CCOCC3)C2c2ccccn2)o1 (stereo not given)
inactive: activity change, negative = inhibition [1] -1.65% | activity change, negative = inhibition [2] 8.69% | activity, negative = inhibition [3] 5.67% | Potency [4] > 20.6 µM

COC(=O)/C=c1/s/c(=C(/C#N)C(=O)N2CCCCC2)n(-c2ccccc2)c1=O
inactive: activity change, negative = inhibition [1] 26% | activity change, negative = inhibition [2] -25.6% | activity, negative = inhibition [3] -5.91% | Potency [4] > 20.6 µM

CCOc1cc(CN2CCOCC2)cc(C(C)=O)c1
inactive: activity change, negative = inhibition [1] 14.3% | activity change, negative = inhibition [2] -4.27% | activity, negative = inhibition [3] 1.95% | Potency [4] > 20.6 µM

Fc1cc(F)c(F)c(SCCc2ccncc2)c1F
inactive: activity change, negative = inhibition [1] -7.09% | activity change, negative = inhibition [2] -5.43% | activity, negative = inhibition [3] -0.589% | Potency [4] > 20.6 µM

CC(C)OC(=O)CCNc1n[nH]c(=O)[nH]c1=O
inactive: activity change, negative = inhibition [1] 5.78% | activity change, negative = inhibition [2] 0.573% | activity, negative = inhibition [3] 0.163% | Potency [4] > 20.6 µM

CCc1ccccc1NC(=O)CSC1=C(C#N)C(c2ccc(O)c(OC)c2)C2=C(CCCC2=O)N1 (stereo not given)
inactive: activity change, negative = inhibition [1] -4.47% | activity change, negative = inhibition [2] 2.67% | activity, negative = inhibition [3] -5.76% | Potency [4] > 20.6 µM

Cc1nnc2n(C3CCCCC3)c(=O)c3c4c(sc3n12)COC(C)(C)C4
inactive: activity change, negative = inhibition [1] 4.48% | activity change, negative = inhibition [2] 5.64% | activity, negative = inhibition [3] 0.172% | Potency [4] > 20.6 µM

COC(=O)c1c(C)[nH]c(C(=O)OCc2ccc(F)cc2)c1C
inactive: activity change, negative = inhibition [1] 14.7% | activity change, negative = inhibition [2] 5.66% | activity, negative = inhibition [3] -8.92% | Potency [4] > 20.6 µM

CCCCc1nc(NCCN2CCOCC2)c(C#N)c2c1COC(C)(C)C2
inactive: activity change, negative = inhibition [1] -15.7% | activity change, negative = inhibition [2] 13.3% | activity, negative = inhibition [3] 1.05% | Potency [4] > 20.6 µM

Cc1nc(N2CCOCC2)c(C#N)c2c1COC(C)(C)C2
inactive: activity change, negative = inhibition [1] 0.635% | activity change, negative = inhibition [2] 2.49% | activity, negative = inhibition [3] 7.32% | Potency [4] > 20.6 µM

COc1ccc(C2CC(c3ccc(C)cc3)Nc3nc(N)nn32)cc1 (stereo not given)
inactive: activity change, negative = inhibition [1] -10.4% | activity change, negative = inhibition [2] 11.6% | activity, negative = inhibition [3] 1.75% | Potency [4] > 20.6 µM

CCCCc1nc2sc3c(c2c(=O)[nH]1)CCC3
inactive: activity change, negative = inhibition [1] -16.9% | activity change, negative = inhibition [2] -7.93% | activity, negative = inhibition [3] -2.54% | Potency [4] > 20.6 µM

Cc1ccc(N2C(=O)C3ON(c4ccccc4)C(c4ccncc4)C3C2=O)c(C)c1 (stereo not given)
inactive: activity change, negative = inhibition [1] 4.43% | activity change, negative = inhibition [2] 26.3% | activity, negative = inhibition [3] 0.652% | Potency [4] > 20.6 µM

COC(=O)CC1=NC(=O)CS1
inactive: activity change, negative = inhibition [1] 17.8% | activity change, negative = inhibition [2] -3.72% | activity, negative = inhibition [3] 12.3% | Potency [4] > 20.6 µM

COc1cc(C2C3C(=O)N(c4ccccc4)C(=O)C3ON2c2ccccc2)ccc1O (stereo not given)
inactive: activity change, negative = inhibition [1] 2.35% | activity change, negative = inhibition [2] 7.65% | activity, negative = inhibition [3] -2.83% | Potency [4] > 20.6 µM

Oc1ccccc1-c1nc(NCCN2CCOCC2)c2ccccc2n1
inactive: activity change, negative = inhibition [1] -13.2% | activity change, negative = inhibition [2] 25.8% | activity, negative = inhibition [3] -12.5% | Potency [4] > 20.6 µM

S=c1[nH]nc(-c2ccccc2)n1Cc1ccccc1
inactive: activity change, negative = inhibition [1] -4.69% | activity change, negative = inhibition [2] -11.2% | activity, negative = inhibition [3] 6.25% | Potency [4] > 20.6 µM

COc1ccc(N/C(=N\c2nc(C)cc(C)n2)NC(=O)C(C)C)cc1OC
inactive: activity change, negative = inhibition [1] -12.4% | activity change, negative = inhibition [2] 21.2% | activity, negative = inhibition [3] -1.06% | Potency [4] > 20.6 µM

COc1ccc(/C(O)=C2\C(=O)C(=O)N(CCN(C)C)C2c2cccc(OC)c2OC)cc1 (stereo not given)
inactive: activity change, negative = inhibition [1] 10.8% | activity change, negative = inhibition [2] -5.32% | activity, negative = inhibition [3] 11.6% | Potency [4] > 20.6 µM

Cc1cc(C)nc(N(C#N)S(=O)(=O)c2ccccc2Cl)n1
inactive: activity change, negative = inhibition [1] 0.835% | activity change, negative = inhibition [2] -12.4% | activity, negative = inhibition [3] -19.9% | Potency [4] > 20.6 µM

COc1ccccc1N1CCN(C2CCN(C(=O)c3cc(OC)c(OC)c(OC)c3)CC2)CC1
inactive: activity change, negative = inhibition [1] 12.5% | activity change, negative = inhibition [2] 4.07% | activity, negative = inhibition [3] 10.4% | Potency [4] > 20.6 µM
